Screening results deposited in PubChem by National Center for Advancing Translational Sciences (NCATS).
This is a sample that favours compounds with a hit; in the whole collection about 9.2% have one here.
ELG1 DNA repair: inhibitors of ELG1-dependent DNA repair in HEK293T cells. actives 2.3% (n = 330,000). HEK293T ELG1-luciferase reporter, luminescence, 16 h; DNA damage induced by 5-fluorouridine. Potency, µM (titrated, usually from 46.1 µM), for the others: at the top dose activity change, negative = inhibition, actives largely listed as inhibitors. AID 504467; note: % is set by controls: 0 for no effect and ±100 for the full control effect; nearly all actives have a fitted effect of over 55% in size
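Reporter activity after DNA damage by 5-fluorouridine is monitored. Compound-treated cells incubate 16 hr at 37 °C, then ONE-Glo is added for 30 min before luminescence reading.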
SMN2 splice up: increases expression of the SMN2 splice variant; HEK293 SMN2-luciferase splicing reporter, luminescence, 30-36 h; Potency, µM (top dose mostly 46.1 µM), inactives show at the highest dose activity change, positive = activation, most hits filed as activators; actives 2.8% (n = 210,000); AID 1458; note: % of control where 0% means no effect; nearly all actives have a fitted effect of over 55% in size
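HEK293 cells carry an SMN2 […]–luciferase reporter in which exon 7 inclusion puts luciferase in frame. Cells were plated 10-12 h before compound addition, then incubated 30-36 h at 37C. ONE-Glo luminescence was read; sodium butyrate at 4.5 mM final served as control.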
ELG1 genotoxic: inducers of genotoxicity in HEK293T ELG1-luciferase cells; HEK293T ELG1-luciferase reporter, luminescence, 16 h; Potency, µM (doses to about 46 µM), for inactives: at the highest dose activity change, positive = activation, most hits filed as activators; actives 1.3% (n = 330,000); AID 504466; note: % of control where 0% means no effect; nearly all actives have a fitted effect of over 60% in size
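Step 1: seed 2,000 HEK293T ELG1-luciferase cells per well. Step 2: add compound or DMSO, incubate 16 hr at 37 °C. Step 3: ONE-Glo, 30 min at room temperature, read luminescence.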
Rab9 prom act: activates the Rab9 promoter. Huh7 Rab9 promoter-luciferase reporter, luminescence, 24 h. Potency, µM (doses to about 9.22 µM), inactives show at the highest dose activation, negative = inhibition, actives largely listed as activators. actives 2.8% (n = 320,000). AID 485297; note: % of control where 0% means no effect; nearly all actives have a fitted effect of over 60% in size
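Rab9 promoter-driven luciferase in stably transfected Huh7 cells; 1500 cells/well rested 2 h, exposed to compound in DMSO for 24 h at 37 °C, 5% CO2. Luminescence read 10 min after adding luciferase reagent at ambient temperature.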
FLuc counter: firefly luciferase modulation, counter-screen for miR-21 project | actives 6.9% (n = 360,000) | purified FLuc, Km substrates, luminescence inhibition | Potency, µM (doses to about 57.5 µM), for the others: top-dose activity change, negative = inhibition, most hits filed as inhibitors | P08659;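 note: plate controls were vehicle for no effect and reference inhibitor for full effect; nearly all actives have a fitted effect of over 55% in size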
Target sequence (P08659 whole entry, looked up): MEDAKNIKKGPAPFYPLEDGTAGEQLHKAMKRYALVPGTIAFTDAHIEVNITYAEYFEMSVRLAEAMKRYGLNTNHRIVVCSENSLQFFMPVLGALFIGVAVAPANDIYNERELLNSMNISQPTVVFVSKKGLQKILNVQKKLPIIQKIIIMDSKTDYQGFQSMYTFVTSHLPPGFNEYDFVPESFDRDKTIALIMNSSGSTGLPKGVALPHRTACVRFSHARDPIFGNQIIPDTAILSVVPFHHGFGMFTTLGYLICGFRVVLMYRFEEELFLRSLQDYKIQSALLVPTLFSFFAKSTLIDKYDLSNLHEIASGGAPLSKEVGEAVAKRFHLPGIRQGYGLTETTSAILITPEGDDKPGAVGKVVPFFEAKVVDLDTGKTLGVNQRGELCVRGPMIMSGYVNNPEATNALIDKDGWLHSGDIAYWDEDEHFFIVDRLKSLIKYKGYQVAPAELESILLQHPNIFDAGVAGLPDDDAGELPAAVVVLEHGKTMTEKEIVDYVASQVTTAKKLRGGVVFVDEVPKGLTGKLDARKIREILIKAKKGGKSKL
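Purified P. pyralis luciferase (10nM final) with 10uM D-luciferin and 10uM ATP (Km levels) in 50mM Tris acetate pH 7.5, 10mM Mg acetate, 0.01% Tween-20, 0.05% BSA; qHTS 6-point titration, ~60 µM downward; luminescence read.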
NPC1 prom act: activates the NPC1 promoter | Huh7 NPC1 promoter luciferase reporter, 24 h | Potency, µM (highest dose often 9.22 µM), for inactives: at the top dose activation, actives largely listed as activators | actives 2.4% (n = 320,000) | AID 485313; note: % of control where 0% means no effect; nearly all actives have a fitted effect of over 60% in size
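Huh7 reporter cells (NPC1 promoter driving luciferase) are dosed with compound for 24 h at 37 °C, 5% CO2; luciferase detection reagent is then added and luminescence measured after 10 min at ambient temperature.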
The depositor's hits bear a star; u = inconclusive; x = not tested or not shown. Calls come from the whole dose curve; as a rule, active = well fitted curve in the direction sought with a large enough effect; inconclusive = small, poorly fitted or top-dose-only effect, or another doubt; inactive = no such curve, though single readings can be large; an effect the other way counts as inactive or inconclusive. Potency is the fitted concentration of half-maximal effect.

SMILES	ELG1 DNA repair	SMN2 splice up	ELG1 genotoxic	Rab9 prom act	FLuc counter	NPC1 prom act
Cc1ccc(S(=O)(=O)Nc2ccc(C(=O)Nc3cc(C)on3)cc2)cc1	-10.7%	3.0%	-2.2%	0.1%	2.5%	-8.8%
CN(C)CCCCOc1ccc(Br)cc1Cl	-3.4%	-19.7%	-1.2%	2.7%	0.6%	-11.1%
CCOc1ccccc1C1N=C(c2ccc(OC)cc2)CC(c2ccccc2O)N1 (centres undefined)	u	x	u	u	19µM*	u
Cc1ccc2nsnc2c1NS(=O)(=O)c1c(C)ccc2nsnc12	-10.9%	3.3%	0.1%	-5.6%	3.4%	2.4%
CN(C)c1ccc(/C=N/N=C2/SC(CC(=O)O)C(=O)N2c2ccc(O)cc2)cc1 (centres undefined)	16.8%	-6.7%	0.2%	25.9%	u	-0.6%
Cc1ccc(Cl)cc1NC(=O)c1oc2ccc(S(=O)(=O)N(C)C3CCCCC3)cc2c1C	x	x	x	x	-4.4%	x
O=c1cc(-c2ccccc2)nc2nc(SCc3ccccc3)[nH]n12	8.8%	6.3%	12.4%	8.3%	26.9µM*	1.1%
CCCC(=O)OC1CC(C)N(C(=O)c2ccccc2)c2ccc(C)cc21 (centres undefined)	u	-86.5%	3.1%	0.4%	1.4%	-8.0%
Cc1ccc(CNC(=O)Nc2ccccc2)c(C)c1	u	x	18.3µM*	3.16µM*	2.69µM*	2.51µM*
Cc1cc(N)n(-c2nc3ccccc3s2)n1	4.1%	x	-13.2%	-10.9%	-2.1%	-9.9%
COc1cc(C(CC(=O)Nc2ccc(C)cn2)N2Cc3ccccc3C2=O)cc(OC)c1OC (centres undefined)	-1.8%	x	4.3%	-1.6%	-1.6%	-2.0%
O=C(Nc1ccccc1)Nc1nncs1	1.9%	-0.6%	-1.5%	3.8%	u	-1.6%
O=C(c1c[nH]c2ccccc12)N1CCN(Cc2ccccc2)CC1	-6.4%	-18.3%	-4.7%	3.7%	21.3µM*	-3.4%
COc1ccc(NC(=O)Nc2ccc(N(C)C)cc2)cc1	u	12.6µM*	u	2.24µM*	3.01µM*	2.51µM*
CCN(c1ccc(OC)cc1)S(=O)(=O)c1ccc2[nH]c3c(c2c1)CCCCC3	x	x	x	x	-7.4%	x
COc1ccccc1CNc1ncnc2c1nnn2C	x	x	x	x	-4.7%	x
Cc1nc2ccc(NC(=O)Cc3ccccc3F)cc2s1	u	11.2µM*	8.2µM*	u	6.75µM*	2.82µM*
Oc1ccccc1C1CC(c2cccs2)=NC(c2ccc(Cl)cc2)N1 (centres undefined)	-11.3%	x	-8.3%	u	u	19.1%
Nc1nc2ccc(C(=O)N3CCCCC3)cc2s1	-2.2%	x	8.4%	0.1%	-11.2%	1.3%
O=C(NC(=S)Nc1ccc2c(c1)OCO2)c1ccc(Cl)cc1	u	12.6µM*	u	2.24µM*	u	3.98µM*
Cc1oc2ccc(OCC(N)=O)cc2c1C(=O)OC(C)C	u	-27.4%	-2.2%	1.7%	2.5%	-4.4%
N#Cc1ccsc1NC(=O)CN(Cc1ccccc1)Cc1ccccc1	-10.3%	-25.1%	0.2%	-4.4%	-16.3%	-3.9%
COc1cccc(C(=O)Nc2cc3c(cc2Cl)OCCCO3)c1	u	10µM*	u	1.78µM*	3.01µM*	3.16µM*
Cc1oc2ncn(CC(C)C)c(=O)c2c1C(=O)NCCCN(C)Cc1ccccc1	x	x	x	x	-0.3%	x
Cc1cc(C)nc(N/N=C/C2=C(N3CCOCC3)C(=C/c3ccccc3)/CC2)n1	16.4µM*	-104.6%	-15.4%	-0.3%	-2.4%	1.3%
CCC(=O)Oc1ccc2c(c1)O/C(=C\c1ccco1)C2=O	u	x	8.6%	12.0%	3.38µM*	1.2%
N#CC1CC(c2ccccc2)Nc2cc(Cl)ccc2N1 (centres undefined)	u	x	14.9%	25.8%	10.7µM*	14.6%
CC(C)CC(=O)Nc1ccc(-c2cn3ccsc3n2)cc1	u	10µM*	1.16µM*	0.562µM*	1.2µM*	1.41µM*
